# LDHA block: blocks human lactate dehydrogenase A; activity change, % (values are at about 110 or 230 µM); 480,000 compounds, 0.15% hits; purified LDHA, NADH/diaphorase-resazurin fluorescence; active compounds read low; P00338; in the data active = activity change below about -30%; inconclusive = mostly about -25% to -30%;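 note: plate controls were DMSO wells for no effect and wells without enzyme for full effect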
#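 Resorufin fluorescence (ex540/em590), read at 0 and 20 min after diaphorase/resazurin addition, reports the NADH left after a 5 min room-temperature reaction of 2 nM human LDH5 with 0.06 mM NADH and 0.2 mM pyruvate.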
# PI4K2A inh: blocks human PI4K2A kinase activity. activity change, negative = inhibition, % at 76.9 µM. Q9BTU6. 420,000 compounds, 0.13% hits. purified PI4K2A, ADP-Glo luminescence, 1 h; active compounds read low; in the data active = activity change below about -50%; inconclusive = mostly about -30% to -49%;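 note: -100% = wells without enzyme as full effect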
# Target sequence (Q9BTU6 whole entry, looked up): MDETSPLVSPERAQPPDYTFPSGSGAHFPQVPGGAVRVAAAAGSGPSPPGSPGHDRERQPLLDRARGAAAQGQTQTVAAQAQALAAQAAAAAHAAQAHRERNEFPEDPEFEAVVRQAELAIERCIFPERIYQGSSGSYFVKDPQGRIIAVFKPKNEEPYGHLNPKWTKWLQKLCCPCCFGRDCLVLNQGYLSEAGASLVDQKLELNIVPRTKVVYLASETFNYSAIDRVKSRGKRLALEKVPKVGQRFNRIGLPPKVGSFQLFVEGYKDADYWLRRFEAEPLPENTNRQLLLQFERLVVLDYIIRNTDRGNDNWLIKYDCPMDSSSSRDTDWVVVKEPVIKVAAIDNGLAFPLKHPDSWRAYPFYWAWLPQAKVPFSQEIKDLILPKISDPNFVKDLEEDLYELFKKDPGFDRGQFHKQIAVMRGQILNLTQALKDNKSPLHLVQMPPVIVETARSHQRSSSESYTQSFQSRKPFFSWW
#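 In this quantitative HTS, ADP production by PI4K2A was quantified luminescently after 1 h at ambient temperature; 100 microM adenosine served as plate-quality control.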
# D3 ag: D3 dopamine receptor (human) agonism; P35462; D3R DiscoveRx beta-arrestin cells, luminescence, 90 min; max activation, %; 410,000 compounds, 0.58% hits; AID 652048; in the data active = max activation above about 30%; note: 0% is about no effect
#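 Agonist-mode cell screen: cells plated at 1500/well and incubated overnight at 37 °C, then exposed to library compounds for 90 min at 37 °C. Detection reagent was added for 30–60 min at room temperature, and luminescence was read.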
# PI5P4Ka inh: PI5P4K alpha (human) kinase inhibition; 330,000 compounds, 1.2% hits; AID 652105; PI5P4Kalpha enzyme, ADP-Glo luminescence, 60 min; active compounds read low; max response, %; active = max response of -50% or lower; inconclusive = between -30% and -50%; inactive = -30% or higher; note: value at the top dose of about 77 µM; % is set by controls: 0 for no effect and ±100 for the full control effect
#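 Reactions run in 0.038 M HEPES pH 7.4, 0.28 mM EGTA, 0.1% CHAPS and 5% DMSO, with PI5P4Kalpha, substrate, compound and 5 microM ATP final, one hour at room temperature. Readout is ADP-Glo luminescence.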
# D3 antag: blocks the human D3 dopamine receptor; 360,000 compounds, 2.5% hits; D3R cells, DiscoveRx beta-arrestin luminescence, antagonist mode; active compounds read low; AID 652054; max response, negative = inhibition, %; P35462; in the data active = max response below about -50%; inconclusive = no clear call, values can overlap the other calls; note: % is set by controls: 0 for no effect and ±100 for the full control effect
#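 Cells plated overnight at 1500 cells/well, then exposed to library compounds with dopamine controls for 90 minutes at 37 degrees C. DiscoveRx reagent added for 30–60 minutes at room temperature; luminescence read, quantitative HTS format.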
# Numbers without * were called inactive; ? = inconclusive; . = no result shown; ! = not active in a repeat. Only some compounds are listed: those with a hit (about 3.3% of all), similar ones and a draw of the others.
SMILES,LDHA block,PI4K2A inh,D3 ag,PI5P4Ka inh,D3 antag
O=c1cc(CSc2ccccc2)[nH]c(=S)[nH]1,-4,-2,-9,-16,-95*
CCCCn1nnc(NC(=O)c2ccc(-c3cccc(Cl)c3)o2)n1,-4,-5,-4,.,-86*
CC(=O)Nc1ccc(Sc2ncccc2C(=O)Nc2ccc(OC(F)(F)F)cc2)cn1,-3,7,-2,2,-21
Cn1c(-c2ccccc2)cn2cc(-c3cccc(Br)c3)nc12,-11,.,.,.,.
COc1ccc(/C=C2/CCc3ccccc3C2=O)cc1CN1CCOCC1,2,4,-1,1,12
CCCCCCc1cc2cc(C(C)=O)c(=O)oc2cc1O,-3,.,.,.,.
C=CCOC(=O)c1cc(-c2ccc(/C=C3\C(=O)NC(=O)C(C#N)=C3C)o2)ccc1Cl,-6,-16,1,-27,-17
CN(C)c1c([N+](=O)[O-])cc(N2C(=O)C=CC2=O)cc1[N+](=O)[O-],-18,-7,1,-86*,-19
O=[N+]([O-])c1ccccc1/C=N/n1c(-c2cccnc2)n[nH]c1=S,-2,1,-18,-3,-86*
O=C(COC(=O)c1cc2ccccc2[nH]1)c1ccc[nH]1,2,.,.,.,.
CCc1nn(CC(=O)N2CCN(c3ccc(OC)cc3)CC2)c(=O)c2cc3occc3n12,-3,-3,34*,-2,8
COc1ccc2ccccc2c1-c1sc(Nc2ccccc2)n[n+]1-c1ccc(F)cc1,-8,-3,-62,-5,-80*
CCC(C)c1ccc(O)c(NC(=S)NC(=O)c2cccnc2)c1 (configuration not stated),-3,1,-41,0,-63*
CC1=NN(c2ccccc2)C(=O)/C1=C/c1ccc(-c2ccc(C)c(C(=O)O)c2)o1,-2,-12,-5,-18,61
Cc1ccccc1Oc1ccc(C(=O)O)cc1,2,.,.,.,.
CCOC(=O)[C@]12CCC=C1N(Cc1ccccc1)C(=O)[C@H](CC(=O)NCC13CC4CC(CC(C4)C1)C3)C2,2,0,-10,12,-53*
Cc1sc(/N=C/c2ccc(Br)cc2)c(C#N)c1C,4,.,.,.,.
O=C(NCCCN1CCC(Cc2ccccc2)CC1)C1CCC(=O)N1C1CCCC1 (configuration not stated),-6,2,-10,5,-118*
O=C(C1=C(O)C(=O)N(c2nncs2)C1c1ccc(F)cc1)c1cccs1 (configuration not stated),3,.,.,.,.
Cc1cc(C)nc(NC(=O)Nc2ccc(F)c(Cl)c2)c1,-5,.,.,.,.
COC(=O)c1cc(NC(=O)c2cnccn2)cc(C(=O)OC)c1,3,.,.,.,.
O=C1NC(=O)/C(=C\c2ccc(O)cc2O)S1,10,-6,2,-92*,6
CON(C)C(=O)c1cc(-c2cc(C)oc2C)nc2onc(C)c12,-6,.,.,.,.
Cc1ccn2c(NCc3ccccc3)c(-c3cccc(SC4CCCCC4)c3)nc2c1,5,-2,41*!,1,103
CC(C)(c1cc(Br)c(O)c(Br)c1)c1cc(Br)c(O)c(Br)c1,-2,1,30*,?,0
SMILES,LDHA block,PI4K2A inh,D3 ag,PI5P4Ka inh,D3 antag
Cc1ccsc1CNC(=O)c1scnc1C,0,.,.,.,.
Cc1ccc(Cn2nnc3c(=O)n(Cc4nc(-c5cccc(C(F)(F)F)c5)no4)cnc32)cc1,8,.,.,.,.
COc1ccccc1-c1cc(C(F)(F)F)nc(S(=O)(=O)CCCC(=O)Nc2cccnc2Cl)n1,-10,-3,-15,2,-52*
CS(=O)(=O)N1CCC(C(=O)NCCN2CCN(Cc3ccccc3)CC2)CC1,-6,3,-2,.,-101*
COc1cccc(C(=O)C2CCCN(C/C=C/c3ccccc3OC)C2)c1 (configuration not stated),-1,2,-20,0,-7
Cc1cc(Br)c(NC(=O)COC(=O)c2ccc(O)cc2)c(Br)c1,2,.,.,.,.
Cc1ccc(-c2cnc(-c3ccccc3C(=O)NCc3ccccc3)o2)cc1,-2,.,.,.,.
Cc1ccc(Oc2ncc(CN3CCOCC3)s2)cc1,-4,6,0,0,-29
O=C1N/C(=N/N=C/c2ccc(F)cc2)SC1c1ccccc1 (configuration not stated),-19,4,-1,-3,-4
Cc1cccc(NC(=O)c2cc3cc(Cl)ccc3nc2C)c1,9,.,.,.,.
Cc1ccc(/C=N/Nc2ccc(S(=O)(=O)Nc3ccccc3C(=O)O)cc2[N+](=O)[O-])o1,1,.,.,.,.
CC(=O)N1CCc2c(sc3c2c(=O)n(-c2ccccc2Cl)c(=O)n3C)C1,-4,-6,31*,.,.
c1ccc(-c2nc(N3CCCCCC3)c3ccccc3n2)nc1,2,-9,-18,-3,-127*
O=C(Nc1cccc2cnccc12)c1cccc(S(=O)(=O)N2CCCC2)c1,10,.,.,.,.
COc1cccc(-c2noc(-c3cc4cc(Cl)ccc4oc3=O)n2)c1OC,-2,.,.,.,.
COc1ccccc1N=c1scc(-c2ccc3c(c2)NC(=O)CO3)n1CC1CCCO1 (configuration not stated),2,-15,-13,0,-75*
c1ccc(CN2CCN(c3nc4ccccc4n4cnnc34)CC2)cc1,-6,-9,-23,1,-135*
CC1CCN(CCCNC(=O)COc2cc(=O)n(C)c3ccccc23)CC1,-2,0,-7,3,-75*
COc1cc(OC)cc(-c2c(-c3cccs3)c3cc(-c4ccn[nH]4)ccc3n2C)c1,-1,3,37*,12,32
CC(C)(CN1CCNCC1)NS(=O)(=O)c1ccc(Cl)cc1,-4,1,-23,13,-95*
O=C(Cc1cccc([N+](=O)[O-])c1)Nc1cccc(C(=O)N2CCOCC2)c1,-5,-9,-19,3,-51*
COCCNCCCCOc1ccc(C)cc1[N+](=O)[O-],-20,7,-25,-5,0
O=C(CCN1CCOCC1)c1ccc(N2CCCCC2)cc1,-6,16,-50,-22,-76*
O=C(CSc1ccccn1)Nc1nonc1[N+](=O)[O-],16,4,-3,-2,-70*
O=S(=O)(NCc1ccccc1)c1ccccc1,3,.,.,.,.
